From PubChem BioAssay (NCATS)
Records with an inconclusive call do not appear. The source made the active and inactive calls. Calls come from the whole dose curve; as a rule, active = well fitted cell-killing curve with a large enough effect; inconclusive = small, poorly fitted or top-dose-only effect, or effect the other way; inactive = no such curve, though single readings can be large or run the other way.

Legend:
[1] = Quantitative High-Throughput drug screen in 47 multiple myeloma cell lines against the NCATS MIPE library collection: L363_DSMZ cell viability assay (AID 1918984); conditions: L363 myeloma viability, CellTiter-Glo ATP luminescence, 48 h; viability (% of control): at 45.8 µM (top of the series); note: nearly all actives have a fitted effect of over 40% in size
Summary of the method: (§1)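 500 cells/well per myeloma line exposed to pinned MIPE 4.0 compounds for 48 h at 37 °C, 5% CO2. Viability read as ATP by CellTiter-Glo luminescence, normalised to DMSO-only (100%) and media-only (0%) wells.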

[2] = Quantitative High-Throughput drug screen in 47 multiple myeloma cell lines against the NCATS MIPE library collection: KMS34_JCRB cell viability assay (AID 1918985); conditions: KMS34 myeloma viability, CellTiter-Glo ATP luminescence, 48 h; series mostly up to 45.8 µM; note: nearly all actives have a fitted effect of over 40% in size
Summary of the method: as §1

[3] = Quantitative High-Throughput drug screen in 47 multiple myeloma cell lines against the NCATS MIPE library collection: OCIMY5_PLB cell viability assay (AID 1918988); conditions: OCI-MY5 myeloma viability, ATP luminescence, 48 h; series mostly up to 45.8 µM; note: nearly all actives have a fitted effect of over 65% in size
Summary of the method: as §1

[4] = Quantitative High-Throughput drug screen in 47 multiple myeloma cell lines against the NCATS MIPE library collection: OPM1_PLB cell viability assay (AID 1918989); conditions: CellTiter-Glo, 48 h; series mostly up to 45.8 µM; note: nearly all actives have a fitted effect of over 40% in size
Summary of the method: as §1

[5] = Quantitative High-Throughput drug screen in 47 multiple myeloma cell lines against the NCATS MIPE library collection: SKMM1_PLB cell viability assay (AID 1919863); conditions: SKMM1 myeloma viability, CellTiter-Glo ATP, 48 h; viability: active compounds read low; note: nearly all actives have a fitted effect of over 35% in size
Summary of the method: as §1

[6] = Quantitative High-Throughput drug screen in 47 multiple myeloma cell lines against the NCATS MIPE library collection: U266_ATCC cell viability assay (AID 1919864); conditions: U266 myeloma viability, CellTiter-Glo ATP luminescence, 48 h; series mostly up to 45.8 µM; note: nearly all actives have a fitted effect of over 35% in size
Summary of the method: as §1

[7] = Quantitative High-Throughput drug screen in 47 multiple myeloma cell lines against the NCATS MIPE library collection: XG6_PLB cell viability assay (AID 1919865); conditions: XG6 myeloma viability, CellTiter-Glo ATP luminescence, 48 h; series mostly up to 45.8 µM; note: nearly all actives have a fitted effect of over 40% in size
Summary of the method: as §1

[8] = Quantitative High-Throughput drug screen in 47 multiple myeloma cell lines against the NCATS MIPE library collection: XG1_PLB cell viability assay (AID 1919866); conditions: CellTiter-Glo ATP, 48 h; series mostly up to 45.8 µM; note: nearly all actives have a fitted effect of over 35% in size
Summary of the method: as §1

[9] = Quantitative High-Throughput drug screen in 47 multiple myeloma cell lines against the NCATS MIPE library collection: UTMC2_PLB cell viability assay (AID 1919868); conditions: CellTiter-Glo ATP luminescence, 48 h; viability (% of DMSO control): at 45.8 µM (top of the series); note: nearly all actives have a fitted effect of over 55% in size
Summary of the method: as §1

[10] = Quantitative High-Throughput drug screen in 47 multiple myeloma cell lines against the NCATS MIPE library collection: PE2_PLB cell viability assay (AID 1919869); conditions: PE2_PLB myeloma cells viability, ATP luminescence, 48 h; series mostly up to 45.8 µM; note: nearly all actives have a fitted effect of over 35% in size
Summary of the method: as §1

[11] = Quantitative High-Throughput drug screen in 47 multiple myeloma cell lines against the NCATS MIPE library collection: PCM6_Riken cell viability assay (AID 1919870); conditions: CellTiter-Glo ATP, 48 h; series mostly up to 45.8 µM; note: nearly all actives have a fitted effect of over 30% in size
Summary of the method: as §1

[12] = Quantitative High-Throughput drug screen in 47 multiple myeloma cell lines against the NCATS MIPE library collection: RPMI8226_ATCC cell viability assay (AID 1919871); conditions: RPMI8226 myeloma viability, CellTiter-Glo ATP luminescence, 48 h; series mostly up to 45.8 µM; note: nearly all actives have a fitted effect of over 30% in size
Summary of the method: as §1

[13] = Quantitative High-Throughput drug screen in 47 multiple myeloma cell lines against the NCATS MIPE library collection: OPM2_DSMZ cell viability assay (AID 1919872); conditions: OPM2 myeloma viability, CellTiter-Glo ATP luminescence, 48 h; series mostly up to 45.8 µM; note: nearly all actives have a fitted effect of over 30% in size
Summary of the method: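 Luminescent ATP measurement with CellTiter-Glo gives viability, scaled between DMSO-only wells (100%) and media-only wells (0%). Cells, 500 per well, faced library compounds for 48 hours at 37C.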

[14] = Quantitative High-Throughput drug screen in 47 multiple myeloma cell lines against the NCATS MIPE library collection: OCIMY7_PLB cell viability assay (AID 1918987); conditions: OCI-MY7 myeloma viability, CellTiter-Glo ATP, 48 h; viability (% of DMSO): at 45.8 µM (top of the series); note: nearly all actives have a fitted effect of over 65% in size
Summary of the method: as §1

[15] = Quantitative High-Throughput drug screen in 47 multiple myeloma cell lines against the NCATS MIPE library collection: VP6_DJ cell viability assay (AID 1919867); conditions: ATP luminescence, 48 h; series mostly up to 45.8 µM; note: nearly all actives have a fitted effect of over 40% in size
Summary of the method: as §1

[16] = Quantitative High-Throughput drug screen in 47 multiple myeloma cell lines against the NCATS MIPE library collection: KMS28BM_JCRB cell viability assay (AID 1919874); conditions: CellTiter-Glo ATP, 48 h; series mostly up to 45.8 µM; note: nearly all actives have a fitted effect of over 35% in size
Summary of the method: as §1

[17] = Quantitative High-Throughput drug screen in 47 multiple myeloma cell lines against the NCATS MIPE library collection: KMS11_JCRBsus cell viability assay (AID 1919873); conditions: KMS11 myeloma viability, CellTiter-Glo ATP luminescence, 48 h; series mostly up to 45.8 µM; note: nearly all actives have a fitted effect of over 50% in size
Summary of the method: as §1
Potency is the fitted concentration of half-maximal effect.

CC(O)=C(C#N)C(=O)Nc1ccc(C(F)(F)F)cc1
inactive: Potency [1] | Potency [13]
active: Potency [2] 18.7 µM | Potency [3] 16.6 µM | Potency [4] 16.6 µM | Potency [5] 18.7 µM | Potency [6] 23.5 µM | Potency [7] 18.7 µM | Potency [8] 16.6 µM | Potency [9] 33.2 µM | Potency [10] 8.33 µM | Potency [11] 20.9 µM | Potency [12] 6.62 µM

Cc1cccc(-c2[nH]c(C(C)(C)C)nc2-c2ccc3c(c2)OCO3)n1
active: Potency [1] 2.35 µM | Potency [2] 18.7 µM | Potency [14] 9.35 µM | Potency [3] 14.8 µM | Potency [5] 20.9 µM | Potency [6] 16.6 µM | Potency [7] 2.96 µM | Potency [8] 1.05 µM | Potency [15] 0.743 µM | Potency [9] 0.743 µM | Potency [10] 1.18 µM | Potency [11] 0.833 µM | Potency [12] 16.6 µM | Potency [16] 16.6 µM

CCC(C)SSc1ncc[nH]1 (stereo not drawn)
active: Potency [1] 2.96 µM | Potency [2] 4.18 µM | Potency [14] 3.72 µM | Potency [3] 5.26 µM | Potency [4] 3.72 µM | Potency [5] 11.8 µM | Potency [6] 4.69 µM | Potency [7] 7.43 µM | Potency [8] 5.26 µM | Potency [9] 8.33 µM | Potency [10] 3.72 µM | Potency [16] 9.35 µM

CC1=C[C@@H]2[C@@H]([C@@H](O)C[C@@]3(C)[C@H]2C[C@@H](C)[C@]3(O)C(=O)CO)[C@@]2(C)Cc3cnn(-c4ccccc4)c3C=C12
active: Potency [1] 0.0332 µM | Potency [2] 23.5 µM | Potency [3] 1.87 µM | Potency [5] 18.7 µM | Potency [6] 20.9 µM | Potency [7] 20.9 µM | Potency [10] 23.5 µM | Potency [12] 0.0264 µM | Potency [13] 20.9 µM | Potency [17] 0.0059 µM

C[C@@H](O[C@H]1OCCN(Cc2n[nH]c(=O)[nH]2)[C@@H]1c1ccc(F)cc1)c1cc(C(F)(F)F)cc(C(F)(F)F)c1
active: Potency [1] 4.69 µM | Potency [2] 20.9 µM | Potency [3] 23.5 µM | Potency [4] 23.5 µM | Potency [5] 23.5 µM | Potency [7] 16.6 µM | Potency [9] 33.2 µM | Potency [10] 20.9 µM | Potency [11] 20.9 µM | Potency [12] 23.5 µM

NC1(C(=O)N[C@@H](CCO)c2ccc(Cl)cc2)CCN(c2ncnc3[nH]ccc23)CC1
active: Potency [1] 0.235 µM | Potency [2] 8.33 µM | Potency [14] 3.72 µM | Potency [3] 5.26 µM | Potency [4] 1.48 µM | Potency [5] 5.9 µM | Potency [6] 13.2 µM | Potency [7] 20.9 µM | Potency [8] 4.18 µM | Potency [15] 0.235 µM | Potency [9] 0.235 µM | Potency [10] 5.9 µM | Potency [11] 5.26 µM | Potency [12] 6.62 µM | Potency [16] 0.372 µM

C[C@@H](N)c1ccc(C(=O)Nc2ccnc3[nH]ccc23)cc1
inactive: Potency [12]
active: Potency [1] 20.9 µM | Potency [2] 20.9 µM | Potency [3] 23.5 µM | Potency [6] 16.6 µM | Potency [7] 20.9 µM | Potency [8] 20.9 µM | Potency [15] 26.4 µM | Potency [9] 16.6 µM | Potency [10] 26.4 µM | Potency [11] 16.6 µM | Potency [16] 23.5 µM

O=C1C(CCC(O)c2ccc(F)cc2)C(c2ccc(O)cc2)N1c1ccc(F)cc1 (stereo not drawn)
active: Potency [7] 2.09 µM | Potency [15] 3.32 µM
inactive: Potency [1] | Potency [2] | Potency [14] | Potency [4] | viability [5] 99.3% | Potency [8] | Potency [12] | Potency [13] | Potency [17]

O=C(Nc1ncc(SCCN2CCCC2)s1)[C@]1(c2ccc(S(=O)(=O)C3CC3)cc2)C[C@@H]1C1CCCCC1
active: Potency [1] 7.43 µM | Potency [2] 18.7 µM | Potency [14] 18.7 µM | Potency [3] 14.8 µM | Potency [4] 16.6 µM | Potency [5] 23.5 µM | Potency [6] 8.33 µM | Potency [7] 10.5 µM | Potency [8] 8.33 µM | Potency [15] 9.35 µM | Potency [12] 23.5 µM | Potency [16] 8.33 µM

COc1cc([C@H]2Oc3cc([C@H]4Oc5cc(O)cc(O)c5C(=O)[C@H]4O)ccc3O[C@H]2CO)ccc1O
active: Potency [2] 20.9 µM | Potency [3] 10.5 µM | Potency [4] 14.8 µM | Potency [5] 23.5 µM | Potency [7] 14.8 µM | Potency [8] 16.6 µM | Potency [15] 11.8 µM | Potency [16] 10.5 µM
inactive: Potency [1]

Cc1ccccc1-n1c(Cn2nc(-c3cccc(O)c3)c3c(N)ncnc32)nc2cccc(C)c2c1=O
active: Potency [1] 2.35 µM | Potency [2] 3.32 µM | Potency [14] 2.96 µM | Potency [3] 10.5 µM | Potency [4] 2.35 µM | Potency [5] 8.33 µM | Potency [7] 0.935 µM | Potency [8] 2.09 µM | Potency [15] 1.05 µM | Potency [9] 4.18 µM | Potency [10] 2.35 µM | Potency [11] 5.9 µM | Potency [12] 13.2 µM | Potency [13] 8.33 µM | Potency [16] 7.43 µM
